Reference: the supplement of paper PMC8728848
About 410 targets per protein were measured; listed, in parts, are those with the strongest signals and a random draw of the rest.

Key:
Assay in all cases: glycan array binding signal (z-score within array); higher = stronger binding
Gal(a1-4)Gal(b1-4)GlcNAc = details: glycan notation: IUPAC condensed, linker removed
Outline: (§1)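 The binding signal is a Z-score computed within each array and averaged over linkers. Arrays of the same protein sequence at different concentrations or buffers were also averaged together. Data originate from 3228 arrays in the Consortium for Functional Glycomics database, kept only where the protein sequence was available.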

Gal(a1-6)Glc = details: glycan notation: IUPAC condensed, linker removed
Outline: as §1

[1] = system: Gal(b1-3)GlcNAc(b1-2)Man(a1-3)[GlcNAc(b1-4)][Gal(b1-3)GlcNAc(b1-2)Man(a1-6)]Man(b1-4)GlcNAc(b1-4)GlcNAc; details: glycan notation: IUPAC condensed, linker removed
Outline: as §1

Gal(a1-4)Gal(b1-4)Glc = details: glycan notation: IUPAC condensed, linker removed
Outline: as §1

[2] = system: Gal(b1-3)Gal(b1-4)GlcNAc(b1-2)Man(a1-3)[Gal(b1-3)Gal(b1-4)GlcNAc(b1-2)Man(a1-6)]Man(b1-4)GlcNAc(b1-4)GlcNAc; details: glycan notation: IUPAC condensed, linker removed
Outline: as §1

[3] = system: Gal(b1-3)GlcNAc(b1-2)Man(a1-3)[Gal(b1-3)GlcNAc(b1-2)Man(a1-6)]Man(b1-4)GlcNAc(b1-4)GlcNAc; details: glycan notation: IUPAC condensed, linker removed
Outline: as §1

[4] = system: Gal(b1-3)GalNAc(b1-3)Gal(b1-4)Glc; details: glycan notation: IUPAC condensed, linker removed
Outline: as §1

[5] = system: Gal(b1-3)GalNAc(b1-4)Gal(b1-4)Glc; details: glycan notation: IUPAC condensed, linker removed
Outline: as §1

Gal(b1-3)GalNAc(b1-3)Gal = details: glycan notation: IUPAC condensed, linker removed; mutation: R125K
Outline: as §1

[6] = system: Gal(b1-3)GlcNAc(a1-6)Gal(b1-4)GlcNAc; details: glycan notation: IUPAC condensed, linker removed
Outline: as §1

[7] = system: Gal(b1-3)GlcNAc(b1-3)Gal(b1-4)GlcNAc(b1-2)[Gal(b1-3)GlcNAc(b1-3)Gal(b1-4)GlcNAc(b1-6)]Man(a1-6)[Gal(b1-3)GlcNAc(b1-3)Gal(b1-4)GlcNAc(b1-2)Man(a1-3)]Man(b1-4)GlcNAc(b1-4)[Fuc(a1-6)]GlcNAc; details: glycan notation: IUPAC condensed, linker removed
Outline: as §1

Gal(a1-4)GlcNAc = details: glycan notation: IUPAC condensed, linker removed
Outline: as §1

[8] = system: Gal(b1-3)GalNAc(a1-3)[Fuc(a1-2)]Gal(b1-4)GlcNAc; details: glycan notation: IUPAC condensed, linker removed
Outline: as §1

[9] = system: Gal(b1-3)GlcNAc(b1-3)Gal(b1-4)GlcNAc(b1-6)[Gal(b1-3)GlcNAc(b1-3)]Gal(b1-4)Glc; details: glycan notation: IUPAC condensed, linker removed
Outline: as §1

[10] = system: Gal(b1-3)GalNAc(b1-3)Gal(a1-4)Gal(b1-4)Glc; details: glycan notation: IUPAC condensed, linker removed
Outline: as §1

Gal(b1-3)Gal = details: glycan notation: IUPAC condensed, linker removed
Outline: as §1

[11] = system: Gal(b1-3)GlcNAc(b1-3)Gal(b1-4)GlcNAc; details: glycan notation: IUPAC condensed, linker removed
Outline: as §1

[12] = system: Gal(b1-3)GalNAc(b1-4)[Neu5Ac(a2-3)]Gal(b1-4)Glc; details: glycan notation: IUPAC condensed, linker removed
Outline: as §1

[13] = system: Gal(b1-3)GlcNAc(b1-2)Man(a1-3)[Gal(b1-3)GlcNAc(b1-2)Man(a1-6)]Man(b1-4)GlcNAc(b1-4)[Fuc(a1-6)]GlcNAc; details: glycan notation: IUPAC condensed, linker removed
Outline: as §1

Sequence of CHI3L1 (Homo sapiens), P36222 (P36222 whole entry): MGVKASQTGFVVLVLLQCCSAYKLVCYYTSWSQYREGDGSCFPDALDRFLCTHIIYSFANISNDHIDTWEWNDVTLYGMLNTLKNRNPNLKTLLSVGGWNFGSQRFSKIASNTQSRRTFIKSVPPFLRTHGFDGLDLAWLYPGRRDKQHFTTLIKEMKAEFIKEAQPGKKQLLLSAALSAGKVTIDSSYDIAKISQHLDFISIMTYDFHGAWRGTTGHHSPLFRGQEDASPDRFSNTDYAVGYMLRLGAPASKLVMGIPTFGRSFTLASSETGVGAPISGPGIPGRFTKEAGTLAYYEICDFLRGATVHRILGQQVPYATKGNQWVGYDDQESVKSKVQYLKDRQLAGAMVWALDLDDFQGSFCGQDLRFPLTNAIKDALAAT
Sequence of Regenerating Gene IV (Homo sapiens), Q9BYZ8 (Q9BYZ8 whole entry, looked up): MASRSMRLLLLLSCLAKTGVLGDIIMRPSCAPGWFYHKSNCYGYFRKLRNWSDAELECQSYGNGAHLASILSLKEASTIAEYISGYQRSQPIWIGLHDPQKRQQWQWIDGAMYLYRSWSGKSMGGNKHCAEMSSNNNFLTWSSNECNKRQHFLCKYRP
Sequence of 6RG (Lolium perenne) (chain, as listed by the source): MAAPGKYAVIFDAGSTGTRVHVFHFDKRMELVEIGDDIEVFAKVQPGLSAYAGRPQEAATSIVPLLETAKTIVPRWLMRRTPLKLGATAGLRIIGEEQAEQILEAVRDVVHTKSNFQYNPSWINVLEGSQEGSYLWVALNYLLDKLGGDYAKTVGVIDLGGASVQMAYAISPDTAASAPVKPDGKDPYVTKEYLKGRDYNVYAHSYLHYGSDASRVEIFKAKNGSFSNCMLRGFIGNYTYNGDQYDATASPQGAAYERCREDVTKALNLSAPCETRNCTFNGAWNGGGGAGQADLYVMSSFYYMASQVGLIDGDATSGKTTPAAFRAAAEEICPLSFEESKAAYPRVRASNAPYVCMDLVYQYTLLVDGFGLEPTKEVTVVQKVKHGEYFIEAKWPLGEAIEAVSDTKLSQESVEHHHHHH
Sequence of PILRb (Mus musculus), Q2YSF2 (Q2YSF2 entry or part of it): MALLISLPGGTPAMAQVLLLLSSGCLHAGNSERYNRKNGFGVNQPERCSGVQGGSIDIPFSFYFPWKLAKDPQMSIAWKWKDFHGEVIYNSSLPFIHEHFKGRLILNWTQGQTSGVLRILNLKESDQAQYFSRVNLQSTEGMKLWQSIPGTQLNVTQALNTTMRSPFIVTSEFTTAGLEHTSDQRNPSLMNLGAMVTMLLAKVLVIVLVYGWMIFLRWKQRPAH
Sequence of PILRa (Mus musculus), Q2YSF3 (Q2YSF3 entry or part of it): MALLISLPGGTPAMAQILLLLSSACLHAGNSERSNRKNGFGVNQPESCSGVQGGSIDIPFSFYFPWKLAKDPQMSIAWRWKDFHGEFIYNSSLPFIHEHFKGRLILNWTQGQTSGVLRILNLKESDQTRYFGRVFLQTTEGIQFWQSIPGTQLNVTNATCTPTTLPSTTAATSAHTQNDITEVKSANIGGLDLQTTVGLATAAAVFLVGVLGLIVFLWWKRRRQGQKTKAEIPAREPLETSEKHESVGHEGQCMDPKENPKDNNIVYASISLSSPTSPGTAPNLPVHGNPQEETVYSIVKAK
Sequence of Avaren (Actinomycete K97) (chain, as listed by the source): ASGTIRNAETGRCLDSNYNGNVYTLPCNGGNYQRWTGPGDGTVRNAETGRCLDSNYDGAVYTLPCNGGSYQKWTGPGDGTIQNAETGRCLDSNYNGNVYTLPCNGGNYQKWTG
Sequence of C3b (Homo sapiens), P01024 (P01024 23-667): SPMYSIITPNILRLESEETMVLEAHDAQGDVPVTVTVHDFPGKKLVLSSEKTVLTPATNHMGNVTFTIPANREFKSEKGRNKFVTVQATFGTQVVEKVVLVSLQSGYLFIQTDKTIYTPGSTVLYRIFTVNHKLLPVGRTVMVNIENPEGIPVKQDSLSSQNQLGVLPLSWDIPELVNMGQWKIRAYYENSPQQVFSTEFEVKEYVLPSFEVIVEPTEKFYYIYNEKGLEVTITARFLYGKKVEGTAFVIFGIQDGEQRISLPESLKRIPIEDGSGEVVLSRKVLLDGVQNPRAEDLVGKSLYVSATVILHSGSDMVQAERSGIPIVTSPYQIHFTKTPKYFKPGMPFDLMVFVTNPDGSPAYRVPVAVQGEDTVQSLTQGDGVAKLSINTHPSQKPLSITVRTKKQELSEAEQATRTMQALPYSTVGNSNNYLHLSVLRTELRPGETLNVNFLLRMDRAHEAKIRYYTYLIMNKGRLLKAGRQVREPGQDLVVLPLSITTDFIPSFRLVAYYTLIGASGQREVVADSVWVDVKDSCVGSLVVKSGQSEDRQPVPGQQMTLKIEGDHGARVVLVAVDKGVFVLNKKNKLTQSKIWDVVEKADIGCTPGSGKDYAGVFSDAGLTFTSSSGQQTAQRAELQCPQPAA
Sequence of CHT (Homo sapiens) (chain, as listed by the source): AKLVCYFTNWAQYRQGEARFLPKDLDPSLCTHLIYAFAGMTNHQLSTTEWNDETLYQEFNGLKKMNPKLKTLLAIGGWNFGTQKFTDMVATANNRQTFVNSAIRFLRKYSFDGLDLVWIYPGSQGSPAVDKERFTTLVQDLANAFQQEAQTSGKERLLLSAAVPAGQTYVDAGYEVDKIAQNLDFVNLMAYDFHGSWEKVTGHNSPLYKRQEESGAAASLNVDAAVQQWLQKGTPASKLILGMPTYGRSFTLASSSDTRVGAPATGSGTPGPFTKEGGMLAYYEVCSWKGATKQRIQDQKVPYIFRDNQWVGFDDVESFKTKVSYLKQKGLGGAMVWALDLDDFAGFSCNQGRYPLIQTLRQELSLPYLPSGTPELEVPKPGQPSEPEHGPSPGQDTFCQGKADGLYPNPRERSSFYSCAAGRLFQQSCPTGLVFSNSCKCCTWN
Sequence of wLAT-1A (Homo sapiens), Q01650 (Q01650 whole entry): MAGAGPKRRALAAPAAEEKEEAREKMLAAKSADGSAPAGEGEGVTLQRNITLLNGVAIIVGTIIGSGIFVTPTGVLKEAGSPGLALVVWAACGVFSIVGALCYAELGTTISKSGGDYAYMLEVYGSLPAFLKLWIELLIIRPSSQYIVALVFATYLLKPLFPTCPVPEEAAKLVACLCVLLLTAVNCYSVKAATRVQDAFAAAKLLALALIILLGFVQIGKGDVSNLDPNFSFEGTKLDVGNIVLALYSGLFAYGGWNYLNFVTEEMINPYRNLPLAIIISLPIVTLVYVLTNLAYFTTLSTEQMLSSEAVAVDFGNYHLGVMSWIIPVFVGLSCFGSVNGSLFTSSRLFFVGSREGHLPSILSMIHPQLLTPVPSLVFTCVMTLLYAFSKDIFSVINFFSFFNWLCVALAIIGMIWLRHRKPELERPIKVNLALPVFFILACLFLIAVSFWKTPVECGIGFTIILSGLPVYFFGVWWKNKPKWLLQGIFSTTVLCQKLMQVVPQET
Sequence of Neurocan (Homo sapiens), O14594 (O14594 other isoform, or with tags, fused parts or gaps): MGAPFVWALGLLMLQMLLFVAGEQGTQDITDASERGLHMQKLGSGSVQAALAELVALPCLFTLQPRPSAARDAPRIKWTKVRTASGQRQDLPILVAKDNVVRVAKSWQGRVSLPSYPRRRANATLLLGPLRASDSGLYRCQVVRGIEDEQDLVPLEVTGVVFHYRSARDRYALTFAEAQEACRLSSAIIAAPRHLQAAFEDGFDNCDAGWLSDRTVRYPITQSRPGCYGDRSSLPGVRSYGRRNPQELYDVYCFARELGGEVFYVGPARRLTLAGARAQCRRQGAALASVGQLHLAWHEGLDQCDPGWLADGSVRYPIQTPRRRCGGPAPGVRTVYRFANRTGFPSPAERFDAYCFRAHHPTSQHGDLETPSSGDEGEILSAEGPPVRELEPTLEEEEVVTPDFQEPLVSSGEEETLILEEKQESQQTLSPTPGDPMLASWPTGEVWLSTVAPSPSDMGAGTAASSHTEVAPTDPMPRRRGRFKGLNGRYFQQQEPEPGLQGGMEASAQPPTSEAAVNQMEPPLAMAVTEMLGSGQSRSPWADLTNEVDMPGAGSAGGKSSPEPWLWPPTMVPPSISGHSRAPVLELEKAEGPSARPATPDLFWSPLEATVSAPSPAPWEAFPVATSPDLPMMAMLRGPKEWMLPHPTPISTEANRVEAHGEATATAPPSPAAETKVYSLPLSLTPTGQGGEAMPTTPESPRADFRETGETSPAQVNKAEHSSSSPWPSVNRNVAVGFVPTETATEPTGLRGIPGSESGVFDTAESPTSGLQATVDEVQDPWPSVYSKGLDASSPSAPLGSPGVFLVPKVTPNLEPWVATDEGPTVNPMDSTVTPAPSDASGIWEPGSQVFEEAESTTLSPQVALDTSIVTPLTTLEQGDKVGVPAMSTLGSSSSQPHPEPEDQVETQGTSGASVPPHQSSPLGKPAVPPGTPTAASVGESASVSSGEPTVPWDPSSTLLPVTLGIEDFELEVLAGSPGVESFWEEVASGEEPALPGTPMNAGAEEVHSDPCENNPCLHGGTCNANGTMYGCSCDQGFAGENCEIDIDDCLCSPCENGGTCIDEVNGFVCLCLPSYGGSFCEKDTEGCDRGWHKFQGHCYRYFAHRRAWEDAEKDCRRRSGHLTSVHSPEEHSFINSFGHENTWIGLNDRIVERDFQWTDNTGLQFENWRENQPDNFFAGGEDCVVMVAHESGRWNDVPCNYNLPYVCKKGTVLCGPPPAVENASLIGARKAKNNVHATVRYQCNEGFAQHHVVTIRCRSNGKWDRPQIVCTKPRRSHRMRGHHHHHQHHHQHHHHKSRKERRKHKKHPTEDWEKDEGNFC

CHI3L1 (Homo sapiens), P36222
glycan array binding signal (z-score) (Gal(a1-4)Gal(b1-4)GlcNAc): -0.117 | glycan array binding signal (z-score) (Gal(a1-6)Glc): -0.088 | glycan array binding signal (z-score) [1]: 0.123

PILRb (Mus musculus), Q2YSF2
glycan array binding signal (z-score) (Gal(a1-4)Gal(b1-4)Glc): 0.026 | glycan array binding signal (z-score) [2]: 0.382 | glycan array binding signal (z-score) [3]: 0.611

6RG (Lolium perenne)
glycan array binding signal (z-score) (Gal(a1-4)Gal(b1-4)Glc): 6.7 | glycan array binding signal (z-score) [4]: 6.16 | glycan array binding signal (z-score) [5]: 0.249

Siglec-8 (Homo sapiens), Q9NYZ4
glycan array binding signal (z-score) (Gal(a1-4)Gal(b1-4)Glc; mutation: R125K): 0.026 | glycan array binding signal (z-score) [2]: -0.073 | glycan array binding signal (z-score) (Gal(b1-3)GalNAc(b1-3)Gal): -0.035 | glycan array binding signal (z-score) [6]: -0.162 | glycan array binding signal (z-score) [7]: 0.166

C3b (Homo sapiens), P01024
glycan array binding signal (z-score) (Gal(a1-4)GlcNAc): -0.904 | glycan array binding signal (z-score) [5]: -0.644

CHT (Homo sapiens)
glycan array binding signal (z-score) (Gal(a1-4)GlcNAc; mutation: D138V, E140I): 0.017

PILRa (Mus musculus), Q2YSF3
glycan array binding signal (z-score) [8]: -0.192 | glycan array binding signal (z-score) [9]: -0.146

Regenerating Gene IV (Homo sapiens), Q9BYZ8
glycan array binding signal (z-score) [10]: -0.44 | glycan array binding signal (z-score) (Gal(b1-3)Gal): -0.546 | glycan array binding signal (z-score) [11]: -0.615

MpAFP RI GFP (Marinomonas primoryensis)
glycan array binding signal (z-score) [12]: -0.54 | glycan array binding signal (z-score) [1]: 1.37

wLAT-1A (Homo sapiens), Q01650
glycan array binding signal (z-score) [12]: -0.218

HARE (Homo sapiens), Q8WWQ8
glycan array binding signal (z-score) (Gal(b1-3)Gal): 2.26

Neurocan (Homo sapiens), O14594
glycan array binding signal (z-score) [6]: -0.985

Avaren (Actinomycete K97)
glycan array binding signal (z-score) [13]: -0.081 | glycan array binding signal (z-score) [7]: 1.97
